Laboratory results from the supplement of paper PMC9446081.
± gives the standard deviation of the averaged measurements.

How the values were obtained:
Assay in all cases: relative enzymatic activity vs untreated control (fraction); higher = less inhibition
Settings in all cases: 100 µM; incubation time: 2 h at 37 C
DNA gyrase = system: DNA gyrase
Experimental: (§1)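 In vitro enzymatic inhibition assays (ProFoldin kits) for 12 purified essential E. coli enzymes or complexes, each treated with 218 active antibacterial compounds at 100 µM for 2 h at 37°C. Read-outs were fluorescence or absorbance (phosphate detection, dye binding), converted to activity via standard curves and expressed relative to untreated DMSO controls.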

DNA helicase = DNA helicase (UniProt P0ACB1)
Experimental: as §1

DNA ligase = DNA ligase (UniProt B1XA82)
Experimental: as §1

DNA polymerase = DNA polymerase (UniProt P10443)
Experimental: as §1

DNA primase = DNA primase (UniProt P0ABS7)
Experimental: as §1

GlmU = GlmU (UniProt A7ZTU1)
Experimental: as §1

Guanlyate kinase = Guanlyate kinase (UniProt Q0TBG1)
Experimental: as §1

MurA = MurA (UniProt Q3YX52)
Experimental: as §1

MurD = molecular target: T1, MurD (UniProt P14900)
T1 sequence (whole entry): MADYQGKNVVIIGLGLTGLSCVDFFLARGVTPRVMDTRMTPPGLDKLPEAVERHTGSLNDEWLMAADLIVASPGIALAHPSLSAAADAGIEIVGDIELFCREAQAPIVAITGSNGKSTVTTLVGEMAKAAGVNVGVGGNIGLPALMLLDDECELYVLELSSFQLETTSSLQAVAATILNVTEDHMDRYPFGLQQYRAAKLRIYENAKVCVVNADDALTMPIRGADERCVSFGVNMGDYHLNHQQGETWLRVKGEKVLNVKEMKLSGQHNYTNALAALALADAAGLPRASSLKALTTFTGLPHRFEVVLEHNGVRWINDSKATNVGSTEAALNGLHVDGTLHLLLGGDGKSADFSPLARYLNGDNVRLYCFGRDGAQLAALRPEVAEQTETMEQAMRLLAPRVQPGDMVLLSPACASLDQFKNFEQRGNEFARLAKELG
Experimental: as §1

MurF = molecular target: T2, MurF (UniProt P11880)
T2 sequence (whole entry): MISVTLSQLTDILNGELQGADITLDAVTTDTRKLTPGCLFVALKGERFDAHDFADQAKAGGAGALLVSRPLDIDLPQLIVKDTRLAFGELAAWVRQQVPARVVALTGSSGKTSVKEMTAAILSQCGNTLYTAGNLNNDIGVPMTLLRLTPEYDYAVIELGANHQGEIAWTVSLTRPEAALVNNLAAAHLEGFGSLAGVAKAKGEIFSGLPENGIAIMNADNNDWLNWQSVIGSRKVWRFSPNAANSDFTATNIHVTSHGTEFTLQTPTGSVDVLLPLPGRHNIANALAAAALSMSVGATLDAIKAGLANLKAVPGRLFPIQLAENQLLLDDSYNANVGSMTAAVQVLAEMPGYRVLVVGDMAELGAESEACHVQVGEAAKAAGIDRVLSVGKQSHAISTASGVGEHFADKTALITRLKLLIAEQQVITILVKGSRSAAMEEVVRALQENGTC
Experimental: as §1

RNA polymerase = system: RNA polymerase
Experimental: as §1

Sequence of DNA helicase (P0ACB1 whole entry): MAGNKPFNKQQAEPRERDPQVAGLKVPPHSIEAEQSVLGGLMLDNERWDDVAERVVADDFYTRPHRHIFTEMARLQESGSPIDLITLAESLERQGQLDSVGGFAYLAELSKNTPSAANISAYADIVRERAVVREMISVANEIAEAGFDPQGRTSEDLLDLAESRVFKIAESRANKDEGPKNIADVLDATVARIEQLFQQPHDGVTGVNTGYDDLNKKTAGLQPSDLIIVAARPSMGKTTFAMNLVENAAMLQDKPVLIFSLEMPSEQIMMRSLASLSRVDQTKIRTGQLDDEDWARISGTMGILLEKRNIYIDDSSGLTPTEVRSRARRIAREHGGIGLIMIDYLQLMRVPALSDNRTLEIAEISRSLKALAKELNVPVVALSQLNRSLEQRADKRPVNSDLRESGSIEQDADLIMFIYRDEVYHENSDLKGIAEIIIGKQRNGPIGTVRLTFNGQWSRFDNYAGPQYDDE
Sequence of MurA (Q3YX52 whole entry): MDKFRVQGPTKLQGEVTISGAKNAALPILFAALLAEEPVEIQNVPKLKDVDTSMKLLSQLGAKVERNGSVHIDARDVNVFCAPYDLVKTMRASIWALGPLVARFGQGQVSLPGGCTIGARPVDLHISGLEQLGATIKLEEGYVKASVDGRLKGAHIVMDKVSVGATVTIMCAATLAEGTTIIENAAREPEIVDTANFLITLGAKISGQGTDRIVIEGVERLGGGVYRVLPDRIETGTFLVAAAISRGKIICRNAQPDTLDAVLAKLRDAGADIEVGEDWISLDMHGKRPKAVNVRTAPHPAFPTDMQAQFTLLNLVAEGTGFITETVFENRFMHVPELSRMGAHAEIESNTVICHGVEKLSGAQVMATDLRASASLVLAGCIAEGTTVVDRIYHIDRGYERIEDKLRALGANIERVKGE
Sequence of DNA polymerase (P10443 whole entry): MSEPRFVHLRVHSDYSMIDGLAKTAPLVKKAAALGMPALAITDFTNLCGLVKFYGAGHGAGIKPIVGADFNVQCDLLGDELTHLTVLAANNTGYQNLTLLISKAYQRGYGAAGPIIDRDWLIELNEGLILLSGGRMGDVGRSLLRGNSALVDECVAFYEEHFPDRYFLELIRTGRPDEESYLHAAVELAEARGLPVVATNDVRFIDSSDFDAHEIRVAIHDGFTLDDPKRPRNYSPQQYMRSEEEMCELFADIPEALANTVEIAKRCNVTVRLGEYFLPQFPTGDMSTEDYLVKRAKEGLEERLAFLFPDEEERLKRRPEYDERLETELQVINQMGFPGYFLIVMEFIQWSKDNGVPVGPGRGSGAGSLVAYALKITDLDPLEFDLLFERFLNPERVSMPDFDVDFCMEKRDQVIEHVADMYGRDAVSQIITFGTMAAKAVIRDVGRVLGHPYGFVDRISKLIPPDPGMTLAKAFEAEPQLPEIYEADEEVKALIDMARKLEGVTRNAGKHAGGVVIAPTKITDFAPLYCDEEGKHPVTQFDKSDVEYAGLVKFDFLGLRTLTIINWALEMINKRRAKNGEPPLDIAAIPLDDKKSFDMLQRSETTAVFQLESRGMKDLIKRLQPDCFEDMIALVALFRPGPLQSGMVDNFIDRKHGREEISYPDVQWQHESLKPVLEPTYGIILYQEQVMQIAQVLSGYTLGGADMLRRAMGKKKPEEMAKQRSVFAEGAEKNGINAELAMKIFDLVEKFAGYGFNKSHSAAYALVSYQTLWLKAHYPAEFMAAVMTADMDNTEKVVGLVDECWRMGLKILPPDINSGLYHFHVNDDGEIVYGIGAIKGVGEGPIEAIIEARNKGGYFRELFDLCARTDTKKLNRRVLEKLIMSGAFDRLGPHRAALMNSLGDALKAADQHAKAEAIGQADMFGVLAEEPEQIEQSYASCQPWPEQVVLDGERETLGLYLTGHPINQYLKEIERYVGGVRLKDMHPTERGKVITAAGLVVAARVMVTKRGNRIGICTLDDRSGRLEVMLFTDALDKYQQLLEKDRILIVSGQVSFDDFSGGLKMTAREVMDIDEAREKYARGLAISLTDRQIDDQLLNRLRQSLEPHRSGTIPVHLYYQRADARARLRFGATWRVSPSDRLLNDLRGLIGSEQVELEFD
Sequence of DNA ligase (B1XA82 whole entry): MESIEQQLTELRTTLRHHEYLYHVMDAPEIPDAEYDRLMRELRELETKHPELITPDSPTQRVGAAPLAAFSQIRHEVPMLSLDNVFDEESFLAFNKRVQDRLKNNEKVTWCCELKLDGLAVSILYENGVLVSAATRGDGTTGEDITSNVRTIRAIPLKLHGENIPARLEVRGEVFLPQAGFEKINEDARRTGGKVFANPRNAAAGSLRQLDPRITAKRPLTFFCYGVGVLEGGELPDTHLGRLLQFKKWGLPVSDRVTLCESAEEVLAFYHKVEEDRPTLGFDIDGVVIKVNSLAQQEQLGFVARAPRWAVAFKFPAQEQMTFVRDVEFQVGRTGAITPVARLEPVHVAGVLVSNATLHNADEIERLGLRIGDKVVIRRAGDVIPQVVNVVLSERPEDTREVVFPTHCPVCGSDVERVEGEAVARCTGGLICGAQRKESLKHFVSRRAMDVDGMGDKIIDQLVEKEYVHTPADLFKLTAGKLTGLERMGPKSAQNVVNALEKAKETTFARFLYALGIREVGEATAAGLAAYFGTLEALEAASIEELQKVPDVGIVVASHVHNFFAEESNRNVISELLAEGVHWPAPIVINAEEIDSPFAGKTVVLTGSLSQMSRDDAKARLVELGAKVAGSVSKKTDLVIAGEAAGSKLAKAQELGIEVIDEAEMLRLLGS
Sequence of Guanlyate kinase (Q0TBG1 whole entry): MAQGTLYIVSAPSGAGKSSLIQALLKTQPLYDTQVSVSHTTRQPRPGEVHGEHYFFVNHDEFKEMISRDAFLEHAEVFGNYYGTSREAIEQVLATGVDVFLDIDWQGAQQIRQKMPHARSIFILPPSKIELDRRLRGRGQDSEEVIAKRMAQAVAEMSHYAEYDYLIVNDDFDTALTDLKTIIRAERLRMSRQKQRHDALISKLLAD
Sequence of DNA primase (P0ABS7 whole entry): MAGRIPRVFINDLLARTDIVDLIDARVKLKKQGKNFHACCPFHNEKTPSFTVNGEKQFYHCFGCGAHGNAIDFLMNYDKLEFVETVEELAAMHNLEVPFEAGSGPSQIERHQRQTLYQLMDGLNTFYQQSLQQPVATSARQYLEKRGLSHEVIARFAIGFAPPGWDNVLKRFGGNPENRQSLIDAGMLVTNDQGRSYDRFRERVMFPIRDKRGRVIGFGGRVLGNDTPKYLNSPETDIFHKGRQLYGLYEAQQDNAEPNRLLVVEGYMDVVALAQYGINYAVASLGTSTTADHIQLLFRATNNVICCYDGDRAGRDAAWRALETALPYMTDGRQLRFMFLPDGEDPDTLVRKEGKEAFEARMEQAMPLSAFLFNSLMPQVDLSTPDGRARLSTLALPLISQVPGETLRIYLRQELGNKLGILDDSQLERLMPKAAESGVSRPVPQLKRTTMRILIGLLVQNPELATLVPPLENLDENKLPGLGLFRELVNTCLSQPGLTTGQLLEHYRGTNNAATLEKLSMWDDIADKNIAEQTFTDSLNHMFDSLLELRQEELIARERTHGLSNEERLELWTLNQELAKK
Sequence of GlmU (A7ZTU1 whole entry, looked up): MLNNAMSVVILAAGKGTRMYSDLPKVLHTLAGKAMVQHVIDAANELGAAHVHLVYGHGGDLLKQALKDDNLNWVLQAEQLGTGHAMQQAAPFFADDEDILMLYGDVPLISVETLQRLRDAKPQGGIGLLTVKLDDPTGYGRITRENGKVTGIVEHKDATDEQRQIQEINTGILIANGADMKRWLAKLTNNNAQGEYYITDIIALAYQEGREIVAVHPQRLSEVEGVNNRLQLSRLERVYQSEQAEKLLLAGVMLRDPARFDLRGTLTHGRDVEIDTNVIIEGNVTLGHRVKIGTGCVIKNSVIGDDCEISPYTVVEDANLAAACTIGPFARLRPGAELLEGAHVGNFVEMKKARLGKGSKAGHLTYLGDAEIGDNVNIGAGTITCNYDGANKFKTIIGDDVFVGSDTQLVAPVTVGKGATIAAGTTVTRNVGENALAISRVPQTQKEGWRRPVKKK

Compound | relative enzymatic activity (DNA gyrase) | relative enzymatic activity (DNA helicase) | relative enzymatic activity (DNA ligase) | relative enzymatic activity (DNA polymerase) | relative enzymatic activity (DNA primase) | relative enzymatic activity (GlmU) | relative enzymatic activity (Guanlyate kinase) | relative enzymatic activity (MurA) | relative enzymatic activity (MurD) | relative enzymatic activity (MurF) | relative enzymatic activity (RNA polymerase)
CC1(C)SC2C(N3C(=O)C(c4ccccc4)NC3(C)C)C(=O)N2C1C(=O)[O-].[K+] (stereo not drawn) | 1.14 ± 0.073 | 0.458 ± 0.13 | 1.67 ± 0.9 | 1.36 ± 0.37 | 0.776 ± 0.26 | 0.948 ± 0.043 | 1.13 ± 0.1 | 0.219 ± 0.028 | 0.563 ± 0.37 | 0.945 ± 0.14 | 0.90251 ± 0.00052
Cc1nnc(SCC2=C(C(=O)O)N3C(=O)[C@@H](NC(=O)Cn4cnnn4)[C@H]3SC2)s1 | 0.719 ± 0.43 | 0.348 ± 0.37 | 0.987 ± 0.14 | 1.17 ± 0.26 | 0.792 ± 0.035 | 0.995 ± 0.059 | 0.9645 ± 0.0053 | 0.137 ± 0.029 | 0.604 ± 0.41 | 0.96 ± 0.22 | 0.862 ± 0.057
CCCCCCCCCCCCC[N+](C)(C)Cc1ccccc1.O.[Cl-] | 0.0515 ± 0.073 | 0.0193 ± 0.00021 | 0.811 ± 0.32 | 0.208 ± 0.0053 | 0.482 ± 0.019 | 0.157 ± 0.036 | 0.171 ± 0.062 | 0.051 ± 0.015 | 0.115 ± 0.035 | 0.102 ± 0.021 | 0.32 ± 0.068
CC(=O)On1cc(F)c(=O)[nH]c1=O | 0.636 ± 0.53 | 0.603 ± 0.23 | 0.979 ± 0.23 | 1.03 ± 0.18 | 0.765 ± 0.056 | 0.977 ± 0.015 | 0.859 ± 0.015 | 0.673 ± 0.096 | 0.464 ± 0.59 | 0.933 ± 0.22 | 0.746 ± 0.13
O=c1[nH]c(=O)n([C@@H]2C[C@@H](O)[C@@H](CO)O2)cc1F | 1.07 ± 0.043 | 0.591 ± 0.15 | 0.947 ± 0.062 | 0.708 ± 0.44 | 0.873 ± 0.022 | 1.03 ± 0.065 | 0.967 ± 0.1 | 0.74 ± 0.18 | 0.604 ± 0.39 | 1.01 ± 0.22 | 0.834 ± 0.019
COC1C=COC2(C)Oc3c(C)c(O)c4c(O)c(c(C=NN5CCN(C6CCCC6)CC5)c(O)c4c3C2=O)NC(=O)C(C)=CC=CC(C)C(O)C(C)C(O)C(C)C(OC(C)=O)C1C (stereo not drawn) | 0.305 ± 0.28 | 0.66 ± 0.082 | 0.866 ± 0.13 | 0.952 ± 0.37 | 0.647 ± 0.093 | 0.259 ± 0.016 | 0.435 ± 0.013 | 0.144 ± 0.12 | 0.132 ± 0.046 | 0.4854 ± 0.0039 | 0.0856 ± 0.00076
CCCCCCCCCCCCCCCC[N+](C)(C)C | 0.633 ± 0.67 | 0.0316 ± 0.02 | 0.457 ± 0.13 | 0.0628 ± 0.012 | 0.384 ± 0.054 | 0.198 ± 0.0053 | 0.644 ± 0.077 | 0.0456 ± 0.013 | 0.173 ± 0.085 | 0.106 ± 0.034 | 0.223 ± 0.0051
Nc1nc(C(=CCC(=O)O)C(=O)NC2C(=O)N3C(C(=O)O)=CCSC23)cs1 (stereo not drawn) | 0.16 ± 0.14 | 0.257 ± 0.0059 | 1.1 ± 0.24 | 0.742 ± 0.27 | 0.682 ± 0.082 | 0.934 ± 0.01 | 0.901 ± 0.03 | 0.0583 ± 0.02 | 0.575 ± 0.39 | 0.958 ± 0.24 | 0.292 ± 0.037
CO[C@@H]1[C@@H](OC(=O)c2ccc(C)[nH]2)[C@@H](O)[C@@H](Oc2ccc3c(c2C)OC(=O)[C@H](NC(=O)c2[nH]cc(CC(=O)Nc4cc5ccc(O[C@@H]6OC(C)(C)[C@H](OC)[C@@H](OC(=O)c7ccc(C)[nH]7)[C@H]6O)c(C)c5oc4=O)c2C)C3)CC1(C)C | 0.165 ± 0.23 | 0.0977 ± 0.012 | 0.835 ± 0.013 | 0.759 ± 0.06 | 0.876 ± 0.11 | 0.892 ± 0.021 | 0.72 ± 0.087 | 1.09 ± 0.059 | 0.869 ± 0.57 | 1.26 ± 0.26 | 0.715 ± 0.093
Cl.NC1CCN(c2c(F)cc3c(=O)c(C(=O)O)cn(C4CC4)c3c2Cl)C1 (stereo not drawn) | 0.213 ± 0.3 | 0.622 ± 0.2 | 0.994 ± 0.13 | 1.08 ± 0.17 | 0.872 ± 0.014 | 0.974 ± 0.019 | 0.92 ± 0.21 | 0.73669 ± 0.0002 | 0.606 ± 0.42 | 0.977 ± 0.24 | 0.809 ± 0.07
Cl.Cl.N=C(NCCCCCCNC(=N)NC(=N)Nc1ccc(Cl)cc1)NC(=N)Nc1ccc(Cl)cc1 | 0.0297 ± 0.042 | 0.0449 ± 0.0094 | 0.488 ± 0.68 | 0.365 ± 0.03 | 0.306 ± 0.046 | 0.9017 ± 0.0055 | 0.341 ± 0.043 | 0.108 ± 0.015 | 0.545 ± 0.35 | 0.871 ± 0.16 | 0.0331 ± 0.011
CCn1cc(C(=O)O)c(=O)c2cc(F)c(N3CCN(C)CC3)cc21.CS(=O)(=O)O | 0.0308 ± 0.043 | 0.573 ± 0.14 | 1.16 ± 0.29 | 1.27 ± 0.33 | 0.843 ± 0.025 | 0.944 ± 0.037 | 0.919 ± 0.11 | 0.696 ± 0.11 | 0.589 ± 0.41 | 1.109 ± 0.0024 | 0.862 ± 0.089
CN(C)c1ccc(O)c2c1C[C@@H]1C[C@@H]3[C@@H](N(C)C)C(=O)C(C(N)=O)=C(O)[C@]3(O)C(=O)[C@H]1C2=O | 0.00646 ± 0.0091 | 0.123 ± 0.0035 | 0.699 ± 0.021 | 0.021 ± 0.0081 | 0.424 ± 0.027 | 0.655 ± 0.21 | 0.152 ± 0.014 | 0.0751 ± 0.025 | 0.665 ± 0.43 | 1.21 ± 0.043 | 0.00236 ± 0.0021
